# Screening results as filed in PubChem BioAssay.
# COUP-TFII inh – NR2F2 transcriptional activity inhibitors, primary screen, cell-based, luciferase reporter, HEK293T, luminescence; COUP transcription factor 2 (Homo sapiens), P24468; HEK293T NGFI-A luciferase reporter; inhibition, % at 8.6 µM; 370,000 compounds, 0.7% hits;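 active = inhibition above a per-plate cutoff, mean inhibition of test wells between control levels plus 3 SD, cut at about 38% in these data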;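 also: cells cotransfected with COUP-TFII expression vector driving the NGFI-A reporter; 0% = median of COUP-TF2 test wells and 100% = reporter-only cells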
# LRH-1 inv ag – LRH-1 (NR5A2) inverse agonists, primary screen, cell-based, luminescence, HEK293T, StAR-luciferase reporter. Nuclear receptor subfamily 5 group A member 2 (Homo sapiens), O00482. LRH-1 transfected, 24 h. inhibition, % at 3.6 µM. 360,000 compounds, 0.13% hits. AID 602396, 2012;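 active = inhibition above the mean inhibition of all tested compounds plus 3 SD, cut at about 73% in these data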;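 also: 0% = DMSO wells and 100% = reporter-only cells lacking LRH-1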
# Target sequence (O00482 whole entry, looked up): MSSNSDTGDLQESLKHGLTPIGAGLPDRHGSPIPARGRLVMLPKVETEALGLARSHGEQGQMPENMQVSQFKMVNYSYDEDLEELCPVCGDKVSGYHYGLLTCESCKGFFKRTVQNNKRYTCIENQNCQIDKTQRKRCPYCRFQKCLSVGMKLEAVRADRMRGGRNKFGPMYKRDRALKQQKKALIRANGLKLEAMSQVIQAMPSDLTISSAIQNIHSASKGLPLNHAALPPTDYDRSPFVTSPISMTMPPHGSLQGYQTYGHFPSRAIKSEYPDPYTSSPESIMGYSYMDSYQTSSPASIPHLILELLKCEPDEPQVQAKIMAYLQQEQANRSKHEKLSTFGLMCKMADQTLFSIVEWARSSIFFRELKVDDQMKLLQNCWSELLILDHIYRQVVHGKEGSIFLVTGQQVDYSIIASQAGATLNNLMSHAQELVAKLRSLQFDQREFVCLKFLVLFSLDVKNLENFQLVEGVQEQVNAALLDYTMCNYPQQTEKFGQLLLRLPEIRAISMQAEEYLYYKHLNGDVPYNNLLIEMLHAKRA
# NCOA3 inh – SRC3 coactivator transcriptional activity inhibitors, primary screen, cell-based, luminescence; Nuclear receptor coactivator 3 (Homo sapiens), Q9Y6Q9; HEK293 GAL4-SRC3 luciferase reporter; inhibition, % at 3.6 µM; 360,000 compounds, 0.17% hits; AID 588352, 2011;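 active = inhibition above a per-campaign cutoff, the mean of all compounds plus 3 SD, cut at about 60% in these data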;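 also: 0% = DMSO-treated cells and 100% = gossypol-treated cells at 36 µM; higher means less SRC3-driven luciferase light from the GAL4 reporter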
# SRC2 inh – inhibition of GAL4-SRC2 driven luciferase reporter, primary screen, SRC2 inhibitor project, cell-based, luminescence; Nuclear receptor coactivator 2 (Homo sapiens), Q15596; inhibition, % at 9 µM; 370,000 compounds, 0.17% hits; AID 651957, 2012; HEK293 GAL4-SRC2 luciferase reporter;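 active = inhibition above the mean inhibition of all tested compounds plus 3 SD, set per campaign, cut at about 52% in these data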;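 also: 0% = DMSO treated cells and 100% = cells given Gossypol at 36 µM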
# NCOA1 inh – SRC1 coactivator transcriptional activity inhibitors, primary screen, cell-based, luminescence. AID 588354, 2011. inhibition, % at 3.6 µM. Nuclear receptor coactivator 1 (Homo sapiens), Q15788. 360,000 compounds, 0.12% hits. HEK293 GAL4-SRC1 luciferase reporter;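 active = inhibition above the campaign mean plus 3 SD, with each screening campaign given its own cutoff, cut at about 60% in these data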;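 also: 0% = DMSO treated cells and 100% = gossypol at 36 µM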
# Gli-Sufu antag – Gli-Sufu pathway antagonists, primary screen, luciferase luminescence, Sufu-KO-LIGHT cells, uHTS; inhibition, % at 5 µM; 340,000 compounds, 0.74% hits; Sufu-KO-LIGHT fibroblasts, Gli luciferase reporter luminescence; AID 588413, 2011;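 active = inhibition above about 55%, limit read from the data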;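 also: 0% = DMSO-treated cells and 100% = wells with medium but no cells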
# Gli-Sufu confirm – Gli-SUFU pathway antagonists, confirmation, single concentration, luciferase luminescence, Sufu-KO-LIGHT cells; shares compounds with Gli-Sufu antag; Gli luciferase reporter; inhibition, % at 5 µM; 2,500 compounds, 40% hits; AID 602428, 2012;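 active = mean inhibition at 5 µM reaching about 45%, limit read from the data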;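 also: plate controls were DMSO-treated cells for no effect and wells lacking cells for full effect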
# Gli cytotox – cytotoxicity in Sufu-KO-LIGHT cells, confirmation, cytotoxicity control for Gli-SUFU antagonist project, cell-based, ATP luminescence, single concentration. shares compounds with Gli-Sufu antag. cytotoxicity, % at 5 µM. 2,500 compounds, 32% hits. AID 651994, 2013;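 active = mean cytotoxicity at 5 µM above about 25%, limit read from the data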;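 also: cells exposed to compound overnight for roughly 16 to 18 hours; plate controls were DMSO wells with cells for no effect and medium without cells for full effect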
# Wnt3a cs – Wnt3a reporter signal inhibition, confirmation, counter-screen for Gli-SUFU antagonist project, Wnt-LIGHT cells, luminescence, single concentration | shares compounds with Gli-Sufu antag | Wnt3a-driven luciferase reporter | inhibition, % at 6.25 µM | 2,500 compounds, 20% hits | AID 651995, 2013;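 active = mean inhibition above about 25%, limit read from the data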
# * marks the source's active call; other numbers are inactive results; · = no result given. Rows were chosen to be rich in hits. Some 1.3% of all compounds tested hit in one or more screens of this group.
SMILES,COUP-TFII inh,LRH-1 inv ag,NCOA3 inh,SRC2 inh,NCOA1 inh,Gli-Sufu antag,Gli-Sufu confirm,Gli cytotox,Wnt3a cs
Cc1ccc(NC(=O)COC(=O)CC2CC3CCC2C3)cc1S(=O)(=O)N1CCOCC1 (stereo not drawn),10,25,-8,18,-7,3,·,·,·
Cc1c(CN2CCN(c3ncc(Cc4ccccc4)cn3)CC2)c(=O)n(-c2ccccc2)n1C,7,·,·,6,·,·,·,·,·
CN(CC(=O)Nc1ccccc1Cl)C(=O)c1cccc(S(=O)(=O)N2CCN(c3ccc(F)cc3)CC2)c1,30,28,11,19,4,33,·,·,·
O=C(COC(=O)c1cc(-c2ccc(Cl)s2)nc2ccccc12)NCc1ccco1,-3,-24,7,-25,-16,-12,·,·,·
C(=C\c1ccc2ccccc2n1)/c1ccccc1,-22,-74,-35,21,-83,-81,·,·,·
Cc1noc(NS(=O)(=O)c2ccc(NC(=O)c3cnc4n(c3=O)CCS4)cc2)c1C,0,-2,-10,-10,-19,95*,15,4,-8
Cc1ccc(-n2c(Cc3cccs3)nnc2SCc2ccc(Br)cc2)cc1,2,·,·,19,·,·,·,·,·
CCN(CC)CCN1C(=O)c2oc3ccccc3c(=O)c2C1c1ccc(C)cc1 (stereo not drawn),-14,4,-10,6,-10,80*,22,-6,-22
Cc1ccc(S(=O)(=O)CC2CSc3nc(N)cc(=O)n32)cc1 (stereo not drawn),-8,-2,-5,3,-13,8,·,·,·
N#Cc1cccnc1N1CCN(C(=O)c2ccc3c(c2)S(=O)(=O)c2ccccc2C3=O)CC1,6,-5,5,-17,3,50,26,2,-10
Cc1ccc(-c2nc(C3CCCN(S(=O)(=O)c4ccc(C)c(C)c4)C3)no2)cc1 (stereo not drawn),-22,·,·,-1,·,·,·,·,·
Cc1ccc(-c2nc(N)sc2CC(=O)OCC(=O)NCCC(C)C)cc1,14,-9,-1,-22,12,58*,12,16,31*
Nc1ccn([C@@H]2O[C@H](CO)[C@@H](O)[C@@H]2O)c(=O)n1,10,8,30,22,13,40,·,·,·
C[C@H](CO)N1C[C@H](C)[C@@H](CN(C)C(=O)C2CC2)OCc2cn(nn2)CCCC1=O,0,·,·,-8,·,·,·,·,·
CC(OC(=O)C1=NN(c2ccccc2)C(=O)CC1)C(=O)NC1CCCCC1C (stereo not drawn),6,10,13,-3,-22,-7,·,·,·
Cc1ccc(-c2noc(CCCC(=O)NCC3CCCO3)n2)cc1 (stereo not drawn),18,14,7,14,-17,56*,39,8,5
CCc1nnc(NC(=O)c2cc(-c3ccco3)nc3ccccc23)s1,5,11,2,-17,-7,61*,9,11,-5
COc1ccccc1Cc1c(-c2ccc(C)cc2)nc2ccc(C)cn12,-47,·,·,-44,·,·,·,·,·
COc1cc(CNc2ncnc3c2ncn3[C@H]2CN(Cc3cccc(C(F)(F)F)c3)C[C@@H](CO)O2)cc(OC)c1OC,3,2,3,16,14,·,·,·,·
CCCCc1ccc(N=N/C(C(=O)Nc2cc(OC)c(NC(C)=O)cc2OC)=C(/C)O)cc1,9,-10,-10,0,0,64*,16,4,-40
O=C(Nc1ncccc1O)c1cccc(S(=O)(=O)N2CCN(c3ccc(F)cc3)CC2)c1,1,-18,17,-4,-19,1,·,·,·
O=S(=O)(NCc1ccccc1)c1ccc(S(=O)(=O)NCC2CCCO2)cc1 (stereo not drawn),-10,15,-4,-18,-11,26,·,·,·
CC1Cn2c(CCc3ccccc3)nnc2S1 (stereo not drawn),11,8,-4,9,-14,54,19,2,-7
N#Cc1ccc(OCC(=O)NNC(=S)NC2CCCCC2)cc1,-8,-13,-3,3,-20,58*,25,4,-5
O=C(COc1ccccc1)N1CCN(c2nnc(-c3ccccc3)c3ccccc23)CC1,19,-8,3,8,-7,96*,32,3,1
SMILES,COUP-TFII inh,LRH-1 inv ag,NCOA3 inh,SRC2 inh,NCOA1 inh,Gli-Sufu antag,Gli-Sufu confirm,Gli cytotox,Wnt3a cs
CCOC(=O)CNC(=O)CSc1nc(-c2ccccc2)ns1,-28,-1,17,-7,-1,62*,27,17,3
CC1CCC(C(C)C)C(OCC(O)CN2CCOCC2)C1 (stereo not drawn),-12,7,14,2,15,54,11,4,-18
O=C(CN1C(=O)c2ccccc2S1(=O)=O)c1ccccc1F,20,-53,-43,8,-22,60*,78*,20,89*
O=C1OCC2=C1C(c1ccc(F)cc1)c1cc3c(cc1N2)OCO3 (stereo not drawn),-69,17,11,15,3,56*,58*,62*,25
O=C(OCCOc1ccc(Cl)cc1)c1cc(S(=O)(=O)N2CCCCC2)ccc1N1CCOCC1,9,14,0,-13,6,69*,68*,32*,26*
COC(=O)c1cc(C(=O)c2ccc(Cl)cc2)n2c(=O)/c(=C\N(C)C)sc12,-20,7,-2,6,-23,57*,31,4,-84
O=C(Nc1cccc(C(=O)NC2CC2)c1)c1ccc(Cl)c(S(=O)(=O)N2CCOCC2)c1,11,12,-6,-5,-5,-6,·,·,·
COC(=O)C1=C(C)N(Cc2ccccc2C(F)(F)F)C(=NCc2ccc3c(c2)OCO3)NC1c1cccc(F)c1 (stereo not drawn),-13,·,·,-2,·,·,·,·,·
CC1CCCCN1C(=O)Cn1cnc2cc([N+](=O)[O-])ccc2c1=O (stereo not drawn),11,2,3,-17,3,55*,12,-7,-16
C/C(=N\NC(=O)C(C)Oc1ccc([N+](=O)[O-])cc1)c1ccccn1 (stereo not drawn),-12,-32,4,-7,26,88*,85*,33*,56*
CCC(=O)NC(c1cc(Cl)c2cccnc2c1O)C(C)C (stereo not drawn),8,21,16,21,12,6,·,·,·
COc1ccccc1C(=O)N(CCC1CCCN1C)c1nc2ccccc2s1 (stereo not drawn),58*,52,63*,40,54,4,·,·,·
